A selection follows.
LmPK activator – qHTS Assay for Activators of Leishmania Mexicana Pyruvate Kinase (LmPK); AID 1722, 2009; 290,000 tested, under 10 active; activity change, negative = inhibition, % at 57.5 µM; purified LmPK, Kinase-Glo ATP luminescence, 1 h; calls by dose curve
Target sequence (Q27686 whole entry, looked up): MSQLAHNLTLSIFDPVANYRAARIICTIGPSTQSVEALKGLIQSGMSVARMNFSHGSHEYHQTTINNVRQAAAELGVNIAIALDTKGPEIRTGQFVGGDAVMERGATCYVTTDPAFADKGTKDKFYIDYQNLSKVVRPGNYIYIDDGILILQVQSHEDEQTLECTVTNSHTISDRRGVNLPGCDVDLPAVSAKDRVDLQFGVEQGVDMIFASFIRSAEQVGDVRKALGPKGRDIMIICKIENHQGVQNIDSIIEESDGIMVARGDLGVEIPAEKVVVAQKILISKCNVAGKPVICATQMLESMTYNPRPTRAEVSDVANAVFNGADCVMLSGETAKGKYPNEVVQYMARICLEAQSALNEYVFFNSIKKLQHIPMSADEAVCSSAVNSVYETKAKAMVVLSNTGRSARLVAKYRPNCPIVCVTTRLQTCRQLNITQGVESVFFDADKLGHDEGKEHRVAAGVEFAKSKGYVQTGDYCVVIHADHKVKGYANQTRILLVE
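Purified L. mexicana pyruvate kinase (0.1 nM) with 0.5 mM PEP and 0.1 mM ADP in pH 7.2 imidazole buffer, 1 h at RT. ATP formed measured by Kinase-Glo luminescence; normalized to uninhibited and no-enzyme wells.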
* = called active by the depositor.

SMILES	LmPK activator
O=S(=O)(c1ccccc1F)N1CCN(Cc2nc3ccccc3[nH]2)CC1	-1
Cc1cc(/C=N/Nc2nc(N)ncc2[N+](=O)[O-])c(C)n1-c1ccccc1F	-60
Cc1cc(=O)n2[nH]c(-c3ccc(F)cc3)nc2n1	-45
N#C/C(=C\c1cccs1)C(=O)Nc1ccccn1	-34
COc1ccc(/C=C2\N=C(SC)N(C)C2=O)cc1	-49
CN(C(=O)c1ccco1)c1nc2c(s1)CCCC2	-89
FC(F)(F)c1cccc(-c2nc3nc(Cl)c(Cl)nc3[nH]2)c1	-6
Cc1cc(C)n(C2=NS(=O)(=O)c3ccccc32)n1	-93
COC(Cc1n[nH]c(=S)n1-c1ccc(Cl)cc1)OC	-45
O=c1[nH]c(SCc2n[nH]c(=S)n2-c2ccccc2)nc2sc3c(c12)CCC3	-46
CN(C)c1ccc(/C=N/N2CCN(c3ccccn3)CC2)cc1	-45
Cc1cc2nc(CS)[nH]c2cc1C	-41
COc1cc([N+](=O)[O-])ccc1N/C=C/C(=O)c1cccs1	-34
Cc1cc(-c2n[nH]c(=S)n2CC(C)C)cs1	-53
COC(=O)C(CC(=O)c1ccc(Br)cc1)n1ccnc1 (stereo unspecified)	-87
O=c1oc(-c2ccc([N+](=O)[O-])cc2)nc2ccc(O)cc12	-37
Fc1ccc(NCc2n[nH]c(=S)n2Cc2ccccc2)cc1	-38
COc1cc(/C=C2\SC(=Nc3ccc(Cl)c(C(=O)O)c3)NC2=O)c(Br)c(Br)c1O	-30
CCCCN(CC)CCCNC(=O)CN1C(=O)CSc2ccc(S(=O)(=O)N3CCOCC3)cc21	-33
CC(=O)Oc1c(Br)cc(N(C(C)=O)S(=O)(=O)c2ccccc2)c2ccccc12	-48
COc1ccc(N/N=C(C)/C(=N/O)C(=O)Nc2ccccc2)cc1	-33
COc1ccc2c(=O)c(-c3ccc4c(c3)OCO4)coc2c1	-33
O=C(O)c1ccc2c(c1)-c1nc3ccccc3n1C2=O	-40
COc1ccc(C(=O)/C=C/Nc2cc(C)ccn2)cc1	-91
O=C(NNc1cc(Br)c(O)c(Br)c1)c1ccccc1	-38
SMILES	LmPK activator
CC(=O)C(C(C)=O)c1c(Cl)c(O)c(O)c2c(C(=O)c3ccccc3)coc12	-68
COc1ccc(Cl)cc1C(=O)Nc1ccccc1N1CCCCC1	0
Cc1ccccc1-c1n[nH]c(=S)n1/N=C/c1c(C)nn(-c2ccccc2)c1C	-21
CCOC(=O)C1=C(C)Nc2nc(=S)[nH]n2C1c1ccc(Cl)cc1 (stereo unspecified)	-21
COc1cc(-c2n[nH]c(=S)n2/N=C/c2cccn2C)cc(OC)c1OC	-88
S=c1[nH]nc(Cc2cccc3ccccc23)n1-c1ccccc1	-64
CCOC(=O)C1=C(CS(=O)(=O)c2ccc(F)cc2)NC(=O)NC1c1ccc(O)c(O)c1 (stereo unspecified)	-41
Cc1nc(-c2ccc(C(=O)Nc3cccc(Br)c3)cc2)cs1	-36
CCn1c(-c2csc3c2CCC(C)C3)n[nH]c1=S (stereo unspecified)	-57
Cc1ccc(C(=O)O/N=C(\N)c2nonc2N)cc1	-107
CN1C(=O)/C(=C/c2cc(N=Nc3ccccc3)ccc2O)SC1=S	-45
Cc1[nH]n(-c2ccc([N+](=O)[O-])cc2)c(=O)c1C=NCCN1CCN(C(=O)c2ccccc2)CC1	-68
Cc1ccc(-n2nnc(-c3nccn3C)n2)cc1	-103
Fc1ccc(-c2nc(-c3cnccn3)no2)c(Cl)c1	-59
CCC(=O)Oc1ccc(-c2nc(-c3cccnc3)no2)cc1	-78
COc1ccccc1-n1c(-c2cn(C)nc2C)n[nH]c1=S	-62
Cc1n[nH]c(=O)nc1N/N=C/c1ccc(O)c([N+](=O)[O-])c1	-43
O=C(CCc1ccc(O)c(O)c1)N/N=C/c1ccc2c(c1)OCO2	-51
CSc1ccc(/C=N/NC(=O)c2cccc(O)c2)cc1	-65
O=C(COC(=O)c1cccnc1Cl)c1ccc(OC(F)F)cc1	-66
C=CCOc1ccc(C=Nc2ccc(Cl)cc2)c(O)c1	-33
O=C(Nc1ccc(N2CCOCC2)cc1)c1ccc([N+](=O)[O-])o1	-35
CC(C)Cn1c(-c2ccc(Br)o2)n[nH]c1=S	-36
CC(C)Oc1ccc(CCc2n[nH]c(=S)n2-c2ccccc2)cc1	-65
Cc1cc(NC(=O)c2ccccc2F)ncc1NC(=O)c1cccs1	-47
SMILES	LmPK activator
O=C(Nc1ccccc1C(=O)N/N=C/c1ccncc1)c1ccccc1	-80
CC/C(C)=N/Nc1nc(-c2cc3cccc(OC)c3oc2=O)cs1	-39
COc1ccc(C(=O)Nc2ccccc2C(=O)N/N=C/c2ccco2)cc1	-63
O=C(O)c1ccc2ncc(NC(=O)c3ccc(F)cc3)c(=O)n2c1	-34
Oc1cc2c(cc1O)C1c3ccc(O)c(O)c3OCC1(O)C2 (stereo unspecified)	-54
O=C(N=C1N=C2C=CC(Br)=CN2Cc2ccccc21)c1ccc([N+](=O)[O-])cc1[N+](=O)[O-]	-41
CSCc1ccc(C(=O)Nc2ccc(C(N)=O)cc2)cc1	-33
CCNC(=O)NC(=O)COC(=O)c1ccccc1SCC(=O)NC(=O)NCC	-34
CCN(CC)c1ccc2c(-c3ccc(S(=O)(=O)O)cc3S(=O)(=O)[O-])c3ccc(=[N+](CC)CC)cc-3oc2c1	-36
Cc1cc(NC(=O)c2ccoc2C)no1	-78
CCn1cc(-c2n[nH]c(=S)n2-c2ccc(C)cc2Br)c(=O)c2ccc(C)nc21	-83
S=c1[nH]nc(-c2ccc(Cl)cc2Cl)n1-c1ccc(Cl)cc1	-32
Cc1cc2c(cc1C)CN(c1ccccc1)C2	-70
N#CC(C#N)=c1ccc2c(c1)NC1(CCCCC1)N=2	-63
CC1=C(C)Cc2c(OC(=O)c3ccccc3)ccc(OC(=O)c3ccccc3)c2C1	2
N/C(=N\OC(=O)C1CCCCC1)c1ccccn1	-64

High-throughput results from PubChem BioAssay.
